# An excerpt weighted towards active compounds, which were near 2.8% of everything screened.
# Furin inhibitor: human furin inhibition; P09958; AID 463115; 220,000 compounds, 0.061% hits; purified furin, fluorogenic substrate cleavage; inhibition, % at 20 µM or 30 µM; in the data active = inhibition above about 25%
# Target sequence (P09958 108-714 limits assumed): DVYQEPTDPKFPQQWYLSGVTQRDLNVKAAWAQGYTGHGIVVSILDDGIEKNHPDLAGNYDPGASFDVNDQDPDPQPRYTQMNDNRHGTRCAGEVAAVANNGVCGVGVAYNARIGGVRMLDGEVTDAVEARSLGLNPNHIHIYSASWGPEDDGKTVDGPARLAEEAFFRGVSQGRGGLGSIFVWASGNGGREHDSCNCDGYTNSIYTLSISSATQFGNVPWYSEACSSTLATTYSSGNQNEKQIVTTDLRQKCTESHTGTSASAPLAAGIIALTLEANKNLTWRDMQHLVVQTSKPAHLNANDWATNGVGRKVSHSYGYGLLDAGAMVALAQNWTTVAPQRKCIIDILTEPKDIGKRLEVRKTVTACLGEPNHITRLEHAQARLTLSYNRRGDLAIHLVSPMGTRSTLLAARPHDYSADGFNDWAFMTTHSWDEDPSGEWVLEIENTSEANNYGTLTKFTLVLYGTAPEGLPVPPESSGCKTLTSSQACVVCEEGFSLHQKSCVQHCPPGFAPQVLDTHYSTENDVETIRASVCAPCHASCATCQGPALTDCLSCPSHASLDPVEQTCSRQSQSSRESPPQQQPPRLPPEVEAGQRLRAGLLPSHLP
# PGE2 EP2 inh: EP2 receptor (human) inhibition; C6 glioma cells expressing human EP2, cAMP TR-FRET; cells stimulated with saturating PGE2; inhibition, % at 25 µM; 260,000 compounds, 0.52% hits;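 active = percent inhibition above 40 after rounding to a whole number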;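 note: rat C6 glioma host cells with rolipram phosphodiesterase inhibitor present; the protocol text gives 20 µM as final concentration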
# NCF1 inh: blocks human p47phox regulatory protein of NADPH oxidases. p47phox/p22phox peptide binding, fluorescence polarization, 2 h. inhibition, % at 24.7 µM. 220,000 compounds, 0.53% hits. AID 1274;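 active = inhibition above about 30%, limit read from the data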;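 note: 0% = p47phox with labelled peptide and 100% = labelled peptide alone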
# HSV augment: HSV replication enhancement; AID 1956; HSV replication augmentation in cells, fold increase; 220,000 compounds, 0.005% hits; maximum fold increase; in the data active = maximum fold increase above about 1.5; tested in PC3 cells
# Wee1 degr inh: inhibitors of human Wee1 degradation; P30291; HeLa Luc-Wee1K328M stability, luciferase luminescence; 100% = proteasome inhibitor MG132 effect; reporter increase, % at 5 µM; 220,000 compounds, 1.2% hits; AID 1321;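 active = activation above the mean of all tested compounds plus 3 SD, set per screening run, cut at about 8.8% in these data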;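 note: cells exposed to compound for 20 h before luminescence read; 0% = DMSO alone and 100% = MG132 at 30 µM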
# EP2 mod: modulators of human EP2 prostaglandin E2 receptor | P43116 | EP2-expressing cells, cAMP HTRF FRET, PGE2 co-stimulation | induction, % at 25 µM | 260,000 compounds, 0.83% hits | AID 940;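 active = compounds whose cAMP rise, as percent of the full-agonist control response, exceeds 60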;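 note: rat C6 glioma line stably carrying human EP2 under a CMV promoter; the protocol text gives 20 µM as final concentration; 100% = response of wells given 1 µM PGE2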
# EP2 confirm: EP2 receptor cAMP induction, counter-screens negative; shares compounds with EP2 mod; C6 glioma EP2 cells, cAMP HTRF induction; plus low (about EC15) PGE2 agonist; calls only at 20 µM (by protocol); 1,300 compounds, 47% hits; AID 1080;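 active = cAMP induction above 50% in the main assay while under 30% in all four parallel counter assays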;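 note: rat C6 glioma cells stably expressing human EP2 receptor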
# Numbers without * were called inactive; i = inactive; . = no result given; + = active, no number; ! = a repeat was not active.
SMILES,Furin inhibitor,PGE2 EP2 inh,NCF1 inh,HSV augment,Wee1 degr inh,EP2 mod,others
Cn1ccnc1C1(O)COC2(CCNCC2)C1 (stereo not drawn),.,.,.,.,.,-41,
COc1ccc(NC2=NCC(C)S2)cc1 (stereo not drawn),-16,4,-11,i,2,-21,
COc1cc(O)c(C(=O)O)c(-c2cc(O)c(O)cc2C)c1,-2,77*,6,i,.,23,
COc1ccc(CN2CCN(C(=O)COc3ccc(Cl)cc3)CC2)c(OC)c1OC,.,13,.,.,.,-118,
CCC1CN(C)CCC1(OC(C)=O)c1ccccc1 (stereo not drawn),-18,12,-10,i,-2,27,
CN(C)CCN(C(=O)Cc1n[nH]c(=O)c2ccccc12)C1CCCC1,.,7,.,.,.,-25,
COc1ccc2c(c1O)-c1c(OC)c(OC)cc3c1[C@H](C2)N(C)CC3,.,11,.,.,.,17,
C=C1C(=O)O[C@@H]2C[C@@H](C)[C@@H]3C=CC(=O)[C@@]3(C)[C@@H](OC(=O)CC(=O)O[C@H]3[C@@H]4C(=C)C(=O)O[C@@H]4C[C@@H](C)[C@@H]4C=CC(=O)[C@]43C)[C@H]12,-30,166*,1,i,.,-44,
Nc1ccc(Cl)cc1C(=O)c1ccccc1Cl,-16,13,-15,.,-2,67*,EP2 confirm=+
CCc1nc2ccccc2c(=O)n1-c1ccccc1[N+](=O)[O-],-17,49*,-15,i,2,6,
CC[C@@H]1C(=O)OC[C@@H]1Cc1cncn1C,-7,16,2,i,3,80*!,EP2 confirm=i
c1ccc2c(c1)CCNCC2,.,10,.,.,.,-23,
CN(C)CCN(C(=O)Cc1nn(C)c(=O)c2ccccc12)C1CCCC1,.,2,.,.,.,-16,
Fc1ccc2c(c1)nc(C(F)(F)F)n2C1CCN(Cc2nnnn2Cc2ccco2)CC1,.,26,.,.,.,5,
CC1(C)C[C@H]2C=C(C=O)[C@]3(C=O)C[C@]3(C)[C@H]2C1,-11,88*,-5,i,-1,-34,
Cn1ccnc1C1(O)CC2CCC(C1)N2CC(=O)Nc1nccs1 (stereo not drawn),.,.,.,.,.,-6,
O=C1NC(=O)C(CCc2ccncc2)(Cc2ccc(OCc3ccccc3)cc2)C(=O)N1,-23,13,4,i,8.8*,9,
O=C(c1cccs1)c1cn(Cc2ccccc2Cl)c2ccccc12,-19,9,-39,i,4,74*,EP2 confirm=i
O=C1N[C@]2(CN3CCC2CC3)C(=O)N1CN(Cc1ccccc1)c1ccccc1,.,54*,.,.,.,8,
CC(=O)[C@H]1CC[C@H]2[C@@H]3CC[C@H]4C[C@H](O)CC[C@]4(C)[C@H]3C(=O)C[C@]12C,-12,17,-2,i,-2,18,
CCOc1cc(CN2CCN(C(=O)COc3ccccc3)CC2)ccc1OC,.,14,.,.,.,-25,
Nc1ccc(S(=O)(=O)c2ccc(NCN3C(=O)NC(=O)C(=O)C3=O)cc2)cc1,.,44*,.,.,.,14,
C[C@]12CCC(=O)C=C1CCC1C2CC[C@@]2(C)C1CC[C@@H]2O (stereo partly drawn),.,4,.,.,.,73*,EP2 confirm=+
CC(=O)C1CC[C@H]2C3CC[C@H]4C[C@H](O)CC[C@]4(C)C3CC[C@]12C (stereo partly drawn),.,19,.,.,.,50,EP2 confirm=i
CCN(CC)c1ccc(/C=N/c2sc3c(c2C#N)C2CCN3CC2)c(O)c1,-5,7,74*,.,5,-42,
C=CCc1cc(CN2C3CCC2CC(O)(c2ccc(OC)cc2)C3)cc(OC)c1OC (stereo not drawn),.,9,.,.,.,-29,
Nc1ccc(Br)cc1C(=O)c1ccccc1,-6,2,-3,i,1,83*,EP2 confirm=+
CCCCn1c(=O)c(C(=O)NCc2ccco2)c(O)c2ccccc21,-21,5,-7,i,-4,67*,EP2 confirm=+
Cc1ccc(CN2C(=O)CN=C(c3ccccc3)c3ccccc32)cc1,-11,5,-1,i,1,68*,EP2 confirm=i

# Bioassay records deposited in PubChem BioAssay by several laboratories.
